For 15 molecules, Potency and outcome results are on record in PubChem BioAssay (NCATS).

Assay [1] in a line: P-glycoprotein substrates identified in KB-8-5-11 adenocarcinoma cell line, qHTS therapeutic library screen (AID 1346987). Also: nearly all actives have a fitted effect of over 65% in size. Summed up:
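Luminescence from CellTiter-Glo, read 5 min after addition, quantified survival of KB-8-5-11 (P-gp-overexpressing) cells exposed to compounds for 72 h. AC50 was derived from concentration-response curves.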
For orientation: In qHTS, concentration-response curves come from the screen itself.

Assay [2] in a line: qHTS assay for measurement of the activity of small molecule inhibitors on Zika virus induced Caspase-3 activity in human iPSC derived neural progenitor cells (hNPCs) (AID 1224857). Also: nearly all actives have a fitted effect of over 65% in size. The procedure, abridged: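 Pretreat hNPCs with compound 1 h; infect ZIKV 2 FFU/cell; 6 h 37 C, 5% CO2; Caspase-Glo 3/7, 30 min RT; luminescence; normalize to no-virus and virus-only wells.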
Assay [3] in a line: qHTS assay for measurement of the activity of small molecule inhibitors on Zika virus induced Caspase-3 activity in human astrocytoma cells (AID 1224859). Summed up:
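Human SNB-19 astrocytoma cells in RPMI 1640 with 10% FBS receive compound one hour ahead of Zika virus at 2 FFU/cell. After 6 h infection, caspase-3/7 activity is detected by Caspase-Glo luminescence.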

The nature of assay [4]: NS1 protein of Zika virus - qHTS assay to identify small molecule inhibitors in human HEK 293 cells (AID 1347053). Also: nearly all actives have a fitted effect of over 55% in size. Summed up: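 TR-FRET signal from two anti-ZIKV NS1 antibodies quantified NS1 in HEK 293 cells 24 h after MR766 infection at MOI = 0.5; compounds were added 1 h before virus. Uninfected cells and infected cells defined the NS1 normalization range.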
Assay [5] in a line: qHTS assay to identify small molecule inhibitors of chordoma cells - UCH-1 (AID 1259355). Also: nearly all actives have a fitted effect of over 55% in size. Summed up: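 800 cells/well, overnight attach; compounds pinned at 15 concs, then auranofin/camptothecin/doxorubicin/rubitecan/topotecan combo added; 48hr 37 C, 5% CO2; CellTiter-Glo, 30min RT, luminescence.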
The nature of assay [6]: qHTS assay to identify small molecule inhibitors of chordoma cells - UCH-2 (AID 1259356).
Assay [7] in a line: P-glycoprotein substrates identified in KB-3-1 adenocarcinoma cell line, qHTS therapeutic library screen (AID 1346986). Also: nearly all actives have a fitted effect of over 60% in size. The settings on record: KB-3-1 parental cells viability, CellTiter-Glo, 72 h; at 44.5 µM (top of the series) unless noted. Summed up:
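Viability read by CellTiter-Glo after 72 h compound exposure in dose-response of KB-3-1 and KB-8-5-11 (P-gp-high) cells. Hits needed AC50 < 10 uM, >50% maximum response and curve class -1.1 to -2.4. Cherry-picks retested ± tariquidar, including pcDNA/MDR-19 HEK-293 pair.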

Assay [8] addresses T1, Tyrosine-protein phosphatase non-receptor type substrate 1 (Homo sapiens) + Leukocyte surface antigen CD47 (Homo sapiens) (UniProt P78324+Q08722). The experiment in a line: CD47-SIRPalpha protein protein interaction - LANCE assay qHTS validation (AID 1347057; active = well fitted curve in the direction sought with a large enough effect in the signal ratio, with a control signal flat, not every such curve was filed as active; the % refers to the signal ratio). The procedure, abridged: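 Inhibition of soluble CD47/SIRPalpha ectodomain association by titrated compounds, measured as 665/615 nm time-resolved FRET ratio after sequential 30 min room-temperature incubations.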
For orientation: TR-FRET usually uses a lanthanide donor and a delayed reading to cut background.

Assay [9] concerns the target T1, Tyrosine-protein phosphatase non-receptor type substrate 1 (Homo sapiens) + Leukocyte surface antigen CD47 (Homo sapiens). Kind of assay: CD47-SIRPalpha protein protein interaction - HTRF assay qHTS validation (AID 1347058; active = well fitted curve in the direction sought with a large enough effect in the signal ratio, not every such curve was filed as active; the % refers to the signal ratio). The procedure, abridged:
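Soluble extracellular domains (6His-CD47, Avi-tag-biotinylated SIRPalpha) in PBS pH 7.4 with 0.05% IGEPAL CA-630. Compounds were preincubated 30 min at RT with CD47 and anti-His-Eu, then SIRPalpha and SAV-XL665 were added. TR-FRET 665/615 ratio.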

Inconclusive results are not listed. The source made the active and inactive calls. Unless noted, calls follow the shape of the dose curve; as a rule, active = well fitted curve in the direction sought with a large enough effect; inconclusive = small, poorly fitted or top-dose-only effect, or another doubt; inactive = no such curve, though single readings can be large; an effect the other way counts as inactive or inconclusive.

T1 sequence (P78324 whole entry, looked up, the tested form may be a part): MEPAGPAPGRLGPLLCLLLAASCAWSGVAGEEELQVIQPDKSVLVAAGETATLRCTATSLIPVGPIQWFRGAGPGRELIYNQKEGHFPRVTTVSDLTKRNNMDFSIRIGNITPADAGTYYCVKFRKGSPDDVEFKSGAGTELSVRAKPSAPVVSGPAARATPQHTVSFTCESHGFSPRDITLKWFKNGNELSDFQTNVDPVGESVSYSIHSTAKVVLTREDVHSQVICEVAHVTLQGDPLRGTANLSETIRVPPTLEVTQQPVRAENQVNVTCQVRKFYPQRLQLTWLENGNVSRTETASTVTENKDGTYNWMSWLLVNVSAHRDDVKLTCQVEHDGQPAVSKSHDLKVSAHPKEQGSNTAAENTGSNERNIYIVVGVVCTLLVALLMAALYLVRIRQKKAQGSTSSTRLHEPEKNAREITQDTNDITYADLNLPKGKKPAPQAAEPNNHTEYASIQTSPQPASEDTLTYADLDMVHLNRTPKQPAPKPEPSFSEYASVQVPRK
T1 sequence (Q08722 whole entry, looked up, the tested form may be a part): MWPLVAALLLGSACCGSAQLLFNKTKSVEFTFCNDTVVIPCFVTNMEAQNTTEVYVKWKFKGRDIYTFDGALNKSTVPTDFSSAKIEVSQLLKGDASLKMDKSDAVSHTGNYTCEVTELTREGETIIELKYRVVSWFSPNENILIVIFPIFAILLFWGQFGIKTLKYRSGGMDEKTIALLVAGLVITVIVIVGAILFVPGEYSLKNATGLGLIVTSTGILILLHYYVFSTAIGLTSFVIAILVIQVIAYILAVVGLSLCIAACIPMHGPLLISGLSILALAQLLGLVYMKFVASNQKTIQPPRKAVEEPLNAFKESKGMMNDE

As for `COc1cccc([C@@]2(O)CCCC[C@@H]2CN(C)C)c1`, the Potency entry in assay [1] was “inactive”.
Consider `CCCN(CCC)C(=O)Cc1c(-c2ccc(Cl)cc2)nc2ccc(Cl)cn12`, for which the outcome in [2], in assay [3] and in [4] was inactive.
`CCCCCN(C)CCC(O)(P(=O)(O)O)P(=O)(O)O`: the molecule was called inactive in assay [2], in [5], in assay [6], in assay [7], in [4] and in [8]. Further, in [9], the result was inactive. Besides, the Potency entry in assay [1] was “inactive”.
Take `CN=C1CN(O)C(c2ccccc2)=c2cc(Cl)ccc2=N1`: the molecule was classed as inactive in [5] and in assay [6]. Besides, the Potency result in [1] is “inactive”.
`Nc1ccccc1`: the molecule was called inactive in assay [2], in [3] and in assay [4].
Take `CC(C)[C@H]1C(=O)N2CCC[C@H]2[C@]2(O)O[C@](NC(=O)[C@@H]3C[C@@H]4c5cccc6[nH]cc(c56)C[C@H]4N(C)C3)(C(C)C)C(=O)N12`: in [1], the Potency entry was “inactive”.
In the case of `CC(=O)C1CCOC1=O` (stereo unspecified), the outcome in assay [2], in assay [3] and in assay [4] was inactive.
On to `CN1C(=O)C(O)N=C(c2ccccc2)c2cc(Cl)ccc21` (stereo unspecified), for which the molecule was classed as inactive in assay [5] and in assay [6].
In the case of `C[C@]12Cc3cn[nH]c3C[C@@H]1CC[C@@H]1[C@@H]2CC[C@@]2(C)[C@H]1CC[C@]2(C)O`, the molecule was classed as inactive in assay [2], in assay [3] and in assay [4].
`Cc1nnc2n1-c1ccc(Cl)cc1C(c1ccccc1)=NC2`: the molecule was called inactive in [6].
On to `CCC(CC)(CNC(=O)CCCO)c1cccc(OC)c1`, for which the molecule was classed as inactive in assay [2], in assay [3] and in assay [4].
Turning to `CCN[C@@H](C)Cc1cccc(C(F)(F)F)c1`, the result in [2], in assay [3] and in assay [4] was inactive.
Take `CN1C(=O)CC(=O)N(c2ccccc2)c2cc(Cl)ccc21`: the molecule was classed as inactive in assay [5] and in assay [6]. The Potency entry in assay [1] is “inactive”.
Consider `CN1C[C@H](C(=O)N[C@]2(C)O[C@@]3(O)[C@@H]4CCCN4C(=O)[C@H](Cc4ccccc4)N3C2=O)C=C2c3cccc4[nH]cc(c34)C[C@H]21`, for which the result in assay [6] was inactive.
For `CCN(CCO)CCn1c(Cc2ccccc2)nc2c1c(=O)n(C)c(=O)n2C`, the result in assay [2], in assay [3] and in assay [4] was inactive.
